Bioassay records as filed in PubChem BioAssay.
Most compounds without a hit are left out; they make up all but 2.2% or so of the library.
Efflux pump inh = inhibitors of Candida efflux pumps in yeast, primary screen, S. cerevisiae, Nile Red, multiplex; S. cerevisiae Candida pump triplex; inhibition, % at 10 µM; 330,000 compounds, 0.44% hits; AID 485275, 2010;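 active = plate passing quality check with inhibition over a set limit, or well fluorescence over plate mean plus 4 SD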;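 note: Nile Red retained in pooled yeast measured as flow cytometry median fluorescence; 0% = buffer negative control and 100% = Enniatin B positive control; higher means more Nile Red kept so more efflux inhibition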
SUMO Mot1 rescue = yeast Mot1-301 growth rescue at high temperature, primary screen, SUMOylation pathway inhibitor project, S. cerevisiae, ATP luminescence, 38.5C. S. cerevisiae Mot1-301 growth rescue; percent above DMSO median, 100 means doubled. growth rescue, % at 18.8 µM. 320,000 compounds, 1% hits. AID 2716, 2010;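 active = every valid replicate shows activation above 250% relative to neutral control wells; inactive = the rest, any valid replicate at or below 250%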;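 note: OY570 slx delta 5 strain wells were the positive control but not used for scaling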
SKN-1 inh = suppressors of acrylamide-induced Pgst-4::GFP reporter in worms, primary screen, SKN-1 inhibitor project, whole organism, uHTS, GFP/RFP fluorescence ratio, strain VP596; C. elegans VP596 Pgst-4::GFP/RFP ratio, 24 h; inhibition, % at 21.8 µM; 360,000 compounds, 0.49% hits; AID 624304, 2012;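 active = interference check ratio from 0.5 to 1.5 plus GFP to RFP signal ratio inhibition reaching or exceeding a fixed threshold, cut at about 30% in these data, passing the limit was not always enough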
sPLA2-III inh = human group III sPLA2 inhibitors, primary screen, biochemical, QFRET, BODIPY PC-A2 liposome substrate; 370,000 compounds, 0.56% hits; Group 3 secretory phospholipase A2 (Homo sapiens), Q9NZ20; QFRET BODIPY PC-A2 liposome hydrolysis, fluorescence; inhibition, % at 12.2 µM;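 active = inhibition above mean plus 3 SD of compounds lying within the high and low control bounds, cut at about 19% in these data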;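 note: 0% = median of test compound wells and 100% = no enzyme DMSO wells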
sPLA2 confirm = human group III sPLA2 inhibitors, confirmation, biochemical, QFRET, triplicate; shares compounds with sPLA2-III inh; recombinant hGIII-sPLA2, BODIPY PC-A2 QFRET fluorescence; inhibition, % at 12.2 µM; 2,000 compounds, 34% hits;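 active = mean inhibition across triplicates above the hit cutoff set in the earlier primary screen, cut at about 19% in these data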;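 note: 0% = enzyme with DMSO and 100% = DMSO wells lacking enzyme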
535nm interf = 535nm fluorescence optical interference, confirmation, artefact control for HGIII-sPLA2 inhibitor project, biochemical, QFRET; shares compounds with sPLA2-III inh; 2,000 compounds, 8.5% hits; BODIPY FL product fluorescence interference; inhibition, % at 12.2 µM;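 active = average inhibition above the solvent-only control mean plus 3 SD, cut at about 6% in these data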;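 note: 0% = DMSO with substrate plus product and 100% = DMSO with substrate alone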
535nm interf DR = 535nm fluorescence optical interference, dose response, artefact control for HGIII-sPLA2 inhibitor project, biochemical, QFRET; shares compounds with sPLA2-III inh; IC50, µM; 240 tested, under 10 active; BODIPY FL product fluorescence interference, cell-free;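 active = IC50 at or below 10 µM; inactive = IC50 above 10 µM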
* hit, by the source's call; . = not tested or not shown.

SMILES | Efflux pump inh | SUMO Mot1 rescue | SKN-1 inh | sPLA2-III inh | sPLA2 confirm | 535nm interf | others
Cc1ccc(C)c(N2CN(Cc3cccnc3)CNC2=S)c1 | 0 | 327 | 4 | 20* | 3 | -1
CCOC(=O)C(=O)NNc1ccc(C)cc1 | 0 | 146 | -2 | 21* | 2 | 1
Oc1ccc(Nc2nc(-c3cccs3)cs2)cc1 | 0 | 15 | 5 | 23* | 23* | 9.7*
Cc1ccc(-c2csc(Nc3ccccn3)n2)cc1 | 0 | 67 | 26 | -6 | . | .
S=c1[nH]nc(-c2ccco2)n1-c1cccc2ccccc12 | 0 | -11 | -6 | 21* | 25* | 3
CCN(CC)CCCNC(=O)c1oc2ccc(S(=O)(=O)N3CC(C)CC(C)C3)cc2c1C (configuration not stated) | 0 | -12 | 4 | -10 | . | .
Cc1ccc(Cn2cc(CN3CC=CS3(=O)=O)nn2)cc1 | . | . | . | 3 | . | .
CC(=O)c1sc(N/N=C\c2ccc(Br)cc2)nc1C | 0 | -21 | 11 | -4 | . | .
CCCC(=O)NC(c1ccccc1Cl)c1ccc2cccnc2c1O (configuration not stated) | 0 | 1 | 2 | 30* | 26* | 1
COc1ccccc1NC(=S)NNC(=O)c1nn(C)c(C)c1Br | 0 | 9 | -2 | 44* | 29* | 6 | 535nm interf DR=>122
c1ccc(-c2ccc(CNc3nc(-c4ccccn4)nnc3-c3ccccc3)cc2)cc1 | . | . | . | 27* | -1 | -31
Cc1cccc(/C=N\NC(=O)c2ccc(Cl)cc2)c1O | 0 | -12 | -1 | 37* | 22* | 5
NC(=O)c1ccccc1NC(=O)c1ccc2ccccc2c1 | 0 | -8 | 2 | -11 | . | .
O=C1NC[C@H](CCCCN2CCN(Cc3ccccc3)C(=O)C2=O)N(CCc2ccccc2)C1=O | . | . | 29 | 5 | . | .
Cc1ccc2ccccc2c1C(O)c1ncc(-c2cccc(F)c2)[nH]1 (configuration not stated) | . | . | 12 | -8 | . | .
CCC1(c2ccc(F)cc2)NC(=O)N(CC(=O)N2CCN(S(=O)(=O)c3ccc(C)cc3C)CC2)C1=O (configuration not stated) | . | . | -12 | -15 | . | .
S=c1[nH]cc(Cc2ccccc2)s1 | 0 | 15 | 2 | 38* | 27* | -2
